Here are results for 20 molecules from PubChem BioAssay.

“And” between values parts separate entries of the source, which are not always exact repeats. Equal entries are not always repeated. Records with an inconclusive call do not appear. The source made the active and inactive calls.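 The calls were made as follows, unless noted: active = compounds whose cell count with miR-34 switched on is under 0.7 times the count with it off; inactive = the rest.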

By viability is commonly meant the share of living cells, or the viability signal relative to a control. In general, inhibition refers to the drop in the measured response relative to a control, in per cent.

The nature of experiment [1]: sensitizers of A549 cells to miR-34 induction, primary screen, imaging, A549 dox-inducible miR-34, nuclei and caspase counts (AID 1347080). Particulars: A549 miR-34 inducible, Hoechst nuclei count, 48 h.
Experiment [2] can be described thus: viability rescue of complex I mutant cybrids, primary screen, cell-based, galactose medium, ATP luminescence (AID 1645843;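 active = z-score of at least 1.8 in each of two replicates, scored against plate mean and spread of sample wells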;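 also: positive z means more ATP and so rescue of galactose-driven cybrid death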). Particulars: complex I mutant cybrid cells, 72 h, stronger effect = higher value.
In experiment [3] the target is ATP-dependent translocase ABCB1 (Homo sapiens) (UniProt P08183). Put plainly: MDR1 (ABCB1) efflux transporter inhibition, cell-based (AID 377; in the data active = fluorescence slope change above about 50%). Conditions: MDR1-expressing cells, fluorescent substrate accumulation slope; stronger effect = higher value; concentration not given here.
Experiment [4] in a line: hESC survival regulators, cell-based (AID 493140; call rule not given here;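 also: cells exposed to compounds for four days before counting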). Conditions: human embryonic stem cell survival screen; stronger effect = higher value.
A short description of experiment [5]: liver-stage malaria parasite growth inhibition, primary screen, cell-based, HepG2, luciferase luminescence, HepG2 viability (AID 624349; in the data active = parasite load remaining mostly below about 12%, no sharp cut-off; inactive = mostly above about 10%;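 also: 100% = mean of DMSO negative control wells on the same plate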). Particulars: P. berghei liver stage in HepG2, luciferase luminescence, concentration not given here; parasite load remaining: stronger effect = lower value; viability: measured here: HepG2 viability without parasites.
Experiment [6] is described as follows: circadian clock period modulators, cell-based, LOPAC library, luminescence reporter (AID 2774; call rule not given here;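 also: values are relative to mean of DMSO wells on each plate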). Particulars: circadian reporter cells, at 7 µM, actives lie on both sides.
The subject of experiment [7] is Hepatitis C virus NS3 helicase. The experiment can be described thus: HCV NS3 helicase inhibitors, primary screen, biochemical, fluorescence polarization, LOPAC1280 library (AID 687035; in the data active = inhibition above about 37%). Particulars: Purified HCV NS3 helicase, Cy5-dT15 ssDNA binding fluorescence polarization; stronger effect = higher value; concentration not given here.
Experiment [8] in a line: Cy5 fluorescence quenching or enhancement artefacts, artefact control for HCV NS3 helicase inhibitor project, biochemical, LOPAC1280 (AID 687037; call rule not given here). Conditions: Cy5-DNA-NS3h complex fluorescence interference counterscreen.
[9] abbreviates: stronger effect = lower value, cell number ratio, induced over uninduced.
The mark [10] stands for this setting: measured here: relative caspase fold change +Dox/-Dox.
[11] abbreviates: measured here: total cells with miR-34 induction, stronger effect = lower value.
Setting [12] is: measured here: total cells without miR-34 induction.

Chain of ATP-dependent translocase ABCB1 (Homo sapiens) (P08183 whole entry, looked up): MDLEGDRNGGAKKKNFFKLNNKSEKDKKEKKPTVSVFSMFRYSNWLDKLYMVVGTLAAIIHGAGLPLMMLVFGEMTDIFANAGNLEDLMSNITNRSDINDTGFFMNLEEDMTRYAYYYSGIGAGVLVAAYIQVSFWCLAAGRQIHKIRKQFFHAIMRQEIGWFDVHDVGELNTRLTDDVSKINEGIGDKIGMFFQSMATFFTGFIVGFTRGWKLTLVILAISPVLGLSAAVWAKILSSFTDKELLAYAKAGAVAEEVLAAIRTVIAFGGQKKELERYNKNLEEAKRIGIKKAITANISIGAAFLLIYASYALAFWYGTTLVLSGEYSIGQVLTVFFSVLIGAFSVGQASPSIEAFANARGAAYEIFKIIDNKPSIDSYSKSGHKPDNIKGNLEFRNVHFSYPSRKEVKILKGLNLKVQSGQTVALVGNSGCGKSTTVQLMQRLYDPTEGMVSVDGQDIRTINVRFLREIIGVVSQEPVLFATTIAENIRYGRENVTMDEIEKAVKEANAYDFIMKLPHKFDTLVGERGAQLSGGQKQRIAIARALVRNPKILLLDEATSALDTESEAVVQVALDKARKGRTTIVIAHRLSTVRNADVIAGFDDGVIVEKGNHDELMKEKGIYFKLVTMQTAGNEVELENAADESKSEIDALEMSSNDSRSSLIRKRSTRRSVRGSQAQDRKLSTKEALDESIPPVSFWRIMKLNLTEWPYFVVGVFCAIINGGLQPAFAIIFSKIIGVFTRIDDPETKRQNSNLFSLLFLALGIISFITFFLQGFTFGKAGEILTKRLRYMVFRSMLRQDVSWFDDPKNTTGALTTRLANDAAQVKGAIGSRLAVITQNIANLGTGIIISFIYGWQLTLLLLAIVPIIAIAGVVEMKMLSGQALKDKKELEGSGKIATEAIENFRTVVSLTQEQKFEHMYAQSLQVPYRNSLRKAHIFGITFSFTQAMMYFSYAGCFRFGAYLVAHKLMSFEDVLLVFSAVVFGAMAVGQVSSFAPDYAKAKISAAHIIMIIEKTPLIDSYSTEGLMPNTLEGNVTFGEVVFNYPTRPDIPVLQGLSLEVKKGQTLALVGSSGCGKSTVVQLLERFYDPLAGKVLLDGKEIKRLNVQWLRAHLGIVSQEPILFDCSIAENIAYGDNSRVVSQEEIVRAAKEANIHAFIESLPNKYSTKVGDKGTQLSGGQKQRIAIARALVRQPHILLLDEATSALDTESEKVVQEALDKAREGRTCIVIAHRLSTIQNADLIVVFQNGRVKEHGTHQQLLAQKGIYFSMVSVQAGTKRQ

As for `CN1C2CC(OC(=O)C(CO)c3ccccc3)CC1C1OC12` (stereo not given), the fold change is 0.901 (inactive) in experiment [1] (setting [9]) and 2.66 in experiment [1] (setting [10]). The cell count worked out at 9400 in experiment [1] (setting [11]) and 10400 in experiment [1] (setting [12]). Also, in experiment [2], the z-score is 0.87 (inactive).

On to `O=C1NC(=O)c2c1c(-c1ccccc1)cc1[nH]c3ccc(O)cc3c21`, for which the fold change in experiment [1] (setting [9]) is 0.992 (inactive) and 1.16 (inactive); in experiment [1] (setting [10]), 0.466 and 1.08. Besides, the cell count in experiment [1] (setting [11]) is 2060 and 2860; in experiment [1] (setting [12]), 2080 and 2470. Besides, in experiment [2], the z-score was -1.27 (inactive) and -0.655 (inactive).

On to `CC(=O)[C@@]1(O)CCC2C3CC(C)C4=CC(=O)CC[C@]4(C)C3CC[C@@]21C` (stereo not given in full), for which the fold change in experiment [1] (setting [9]) was 0.817 (inactive); in experiment [1] (setting [10]), 0.742. Moreover, the figures for the cell count in experiment [1] (setting [11]) and in experiment [1] (setting [12]) were 7720 and 9450, respectively. The z-score in experiment [2] is -0.04 (inactive).

As for `C#C[C@]1(O)CCC2C3CCC4=CC(=O)CCC4C3CC[C@@]21CC` (stereo not given in full), the fold change in experiment [1] (setting [9]) is 0.905 (inactive); in experiment [1] (setting [10]), 1.25. In addition, the cell count in experiment [1] (setting [11]) came out at 8490; in experiment [1] (setting [12]), 9390. Besides, the z-score in experiment [2] was 0.65 (inactive).

As for `C=CC1=C(C(=O)O)N2C(=O)C(NC(=O)C(=NO)c3csc(N)n3)C2SC1` (stereo not given), the values for the fold change in experiment [1] (setting [9]) and in experiment [1] (setting [10]) were 0.914 (inactive) and 1.91, respectively. For the same molecule, the cell count stood at 9440 in experiment [1] (setting [11]) and 10300 in experiment [1] (setting [12]). Moreover, in experiment [2], the z-score was 0.13 (inactive).

In the case of `COC1C(OC(C)=O)CC(=O)OC(C)CC=CC=CC(O)C(C)CC(CC=O)C1OC1OC(C)C(OC2C[C@@](C)(OC(=O)CC(C)C)C(O)C(C)O2)C(N(C)C)C1O` (stereo not given in full), the results for the fold change in experiment [1] (setting [9]) and in experiment [1] (setting [10]) were 1.04 (inactive) and 1.51, respectively. Also, the cell count in experiment [1] (setting [11]) was 9630; in experiment [1] (setting [12]), 9280. Moreover, in experiment [2], the z-score is -1.59 (inactive).

With `C=CC1=C(C(=O)O)N2C(=O)C(NC(=O)C(=NOCC(=O)O)c3csc(N)n3)C2SC1` (stereo not given), the fold change was 0.923 (inactive) in experiment [1] (setting [9]) and 0.894 in experiment [1] (setting [10]). Also, the cell count is 8710 in experiment [1] (setting [11]) and 9440 in experiment [1] (setting [12]). For the same molecule, the z-score in experiment [2] is 0.065 (inactive).

In the case of `C=CCC1C=C(C)CC(C)CC(OC)C2O[C@@](O)(C(=O)C(=O)N3CCCCC3C(=O)OC(C(C)=CC3CCC(O)C(OC)C3)C(C)C(O)CC1=O)C(C)CC2OC` (stereo not given in full), the fold change was 1.03 (inactive) in experiment [1] (setting [9]) and 1.03 in experiment [1] (setting [10]). Besides, the cell count in experiment [1] (setting [11]) stood at 5920; in experiment [1] (setting [12]) it was 5760. Further, the z-score in experiment [2] is 0.96 (inactive).

Consider `OCC1OC(n2cnc3c(NC4CCCC4)nc(Cl)nc32)C(O)C1O` (stereo not given), for which the fold change in experiment [1] (setting [9]) was 0.88 (inactive); in experiment [1] (setting [10]) it was 1.42. For the same molecule, the cell count came to 9520 in experiment [1] (setting [11]) and 10800 in experiment [1] (setting [12]). In addition, the z-score in experiment [2] is 1.5 (inactive).

Take `CCC(C)C(=O)OC1CCC=C2C=CC(C)C(CCC3CC(O)CC(=O)O3)C21` (stereo not given): the fold change was 0.968 (inactive) in experiment [1] (setting [9]) and 0.887 in experiment [1] (setting [10]). For the same molecule, the cell count in experiment [1] (setting [11]) worked out at 1480; in experiment [1] (setting [12]), 1530. Moreover, the z-score in experiment [2] is -0.74 (inactive).

Turning to `COc1cc(CNC(=O)CCCCC=CC(C)C)ccc1O`, the fold change is 0.954 (inactive) in experiment [1] (setting [9]) and 2.14 in experiment [1] (setting [10]). Also, the cell count in experiment [1] (setting [11]) is 9660; in experiment [1] (setting [12]), 10100. Further, in experiment [2], the z-score is 0.315 (inactive).

`O=C1C=CC(=O)c2c1ccc1c2ccc2ccccc21`: the fluorescence slope change in experiment [3] was 25.9% (inactive). Further, the survival in experiment [4] was 5.83 (inactive). For the same molecule, the parasite load remaining in experiment [5] is 14.2% (inactive) and 61.1% (inactive). The viability in experiment [5] is 64.9% and 72.9%. The fold change in experiment [1] (setting [9]) is 0.87 (inactive); in experiment [1] (setting [10]), 1.13. Further, the cell count was 7950 in experiment [1] (setting [11]) and 9140 in experiment [1] (setting [12]).

As to `NC(=S)c1ccc[n+]([C@@H]2O[C@@H](COP(=O)([O-])OP(=O)(O)OC[C@H]3O[C@@H](n4cnc5c(N)ncnc54)C(OP(=O)(O)O)[C@H]3O)C(O)C2O)c1` (stereo not given in full), the period change in experiment [6] is 0.055 h (inactive). The inhibition in experiment [7] is -5% (inactive). Moreover, in experiment [8], the fluorescence ratio (interference) is 1 (inactive). Besides, the results for the fold change in experiment [1] (setting [9]) and in experiment [1] (setting [10]) were 0.943 (inactive) and 1.17, respectively. Moreover, the figures for the cell count in experiment [1] (setting [11]) and in experiment [1] (setting [12]) were 10100 and 10700, respectively. Further, in experiment [2], the z-score is 0.57 (inactive).

On to `COc1c2c(nc3ccccc13)OC(C(C)(O)CO)C2` (stereo not given), for which, in experiment [6], the period change was 0.065 h (inactive). Also, in experiment [4], the survival was 14.3 (inactive). Also, the parasite load remaining in experiment [5] was 78.4% (inactive). The molecule further showed a viability in experiment [5] of 73.1%. For the same molecule, the results for the fold change in experiment [1] (setting [9]) and in experiment [1] (setting [10]) were 0.919 (inactive) and 0.535, respectively. Moreover, the cell count turned out to be 8340 in experiment [1] (setting [11]) and 9080 in experiment [1] (setting [12]).

For `O=C1O/C(=C/Br)CCC1c1cccc2ccccc12` (stereo not given), in experiment [6], the period change is -0.24 h (inactive). Also, the inhibition in experiment [7] is 0% (inactive). Besides, the fluorescence ratio (interference) in experiment [8] was 1 (inactive). In addition, the results for the fold change in experiment [1] (setting [9]) and in experiment [1] (setting [10]) were 0.964 (inactive) and 0.87, respectively. Besides, the cell count came to 4330 in experiment [1] (setting [11]) and 4490 in experiment [1] (setting [12]).

In the case of `NCCC1CCCC(CCN)N1` (stereo not given), in experiment [6], the period change was 0.21 h (inactive). In addition, in experiment [7], the inhibition was -7% (inactive). In addition, the fluorescence ratio (interference) in experiment [8] is 0.9 (inactive). Moreover, the fold change in experiment [1] (setting [9]) is 1.09 (inactive); in experiment [1] (setting [10]), 1.24. Also, the cell count in experiment [1] (setting [11]) came to 10800; in experiment [1] (setting [12]) it was 9840. For the same molecule, the z-score in experiment [2] is 0.405 (inactive).

With `CCCCCC(O)c1cccc(OCc2ccc3ccccc3n2)c1` (stereo not given), the period change in experiment [6] was 0.015 h (inactive). Moreover, the survival in experiment [4] is 78.8 (inactive). Moreover, the inhibition in experiment [7] is 1% (inactive). Also, in experiment [8], the fluorescence ratio (interference) was 0.9 (inactive). Besides, the fold change in experiment [1] (setting [9]) was 0.911 (inactive) and 0.978 (inactive); in experiment [1] (setting [10]) it was 1.06 and 0.946. The cell count is 5590 and 5690 in experiment [1] (setting [11]); 6140 and 5820 in experiment [1] (setting [12]).

As to `N=C(N)c1ccc(OCCCCCOc2ccc(C(=N)N)cc2)cc1` (tested in a mixture with another compound), in experiment [6], the period change is 0.16 h (inactive). For the same molecule, the inhibition in experiment [7] is -1% (inactive). Also, the fluorescence ratio (interference) in experiment [8] is 1 (inactive). For the same molecule, the fold change was 1.03 (inactive) in experiment [1] (setting [9]) and 0.748 in experiment [1] (setting [10]). For the same molecule, the cell count in experiment [1] (setting [11]) is 3790; in experiment [1] (setting [12]) it was 3670. Moreover, the z-score in experiment [2] was -1.29 (inactive).

`N#C/C(=C\c1ccc(O)c(O)c1)C(=O)NCCCNC(=O)/C(C#N)=C/c1ccc(O)c(O)c1`: in experiment [6], the period change was -0.285 h (inactive). For the same molecule, in experiment [7], the inhibition was 37% (active). In addition, in experiment [8], the fluorescence ratio (interference) is 1 (inactive). The fold change in experiment [1] (setting [9]) is 0.987 (inactive); in experiment [1] (setting [10]), 1.18. The cell count in experiment [1] (setting [11]) amounted to 9720; in experiment [1] (setting [12]), 9850. The z-score in experiment [2] was -0.275 (inactive).

Regarding `C[N+](C)(C)CCOP(=O)(O)OP(=O)([O-])OC[C@H]1O[C@@H](n2ccc(N)nc2=O)C(O)[C@H]1O` (stereo not given in full), in experiment [7], the inhibition is -3% (inactive). For the same molecule, the fluorescence ratio (interference) in experiment [8] is 1 (inactive). Also, the fold change was 1.01 (inactive) in experiment [1] (setting [9]) and 1.19 in experiment [1] (setting [10]). The cell count came out at 10900 in experiment [1] (setting [11]) and 10800 in experiment [1] (setting [12]). For the same molecule, in experiment [2], the z-score was 0.115 (inactive).
